# In the supplement of paper PMC8728848:
# The sample as a whole holds a higher share of the strongest signals than the screen did.
# Tests used:
# Test in all cases: glycan array binding signal (z-score within array); higher = stronger binding
# Details in all cases: glycan notation: IUPAC condensed, linker removed
# GlcA(b1-6)Gal = biological target: GlcA(b1-6)Gal
# Outline: (§1)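 Glycan array data came from 3228 arrays in the Consortium for Functional Glycomics database, and only arrays with an available protein sequence were kept. Glycan names were put into IUPAC-condensed notation, and columns mapping to the same glycan were averaged. The binding signal is a within-array Z-score, averaged across arrays of one protein sequence run at different concentrations or buffers and across linkers. A negative Z-score can be read as non-binding.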
# [1] = biological target: GlcNAc(a1-4)Gal(b1-4)GalNAc
# Outline: as §1
# [2] = biological target: GlcNAc(a1-4)Gal(b1-4)GlcNAc
# Outline: as §1
# [3] = biological target: GlcNAc(b1-3)Gal(b1-4)GlcNAc(b1-2)[GlcNAc(b1-3)Gal(b1-4)GlcNAc(b1-6)]Man(a1-6)[GlcNAc(b1-3)Gal(b1-4)GlcNAc(b1-2)Man(a1-3)]Man(b1-4)GlcNAc(b1-4)GlcNAc
# Outline: as §1
# [4] = biological target: GlcNAc(b1-3)Gal(b1-4)GlcNAc(b1-3)Gal(b1-4)GlcNAc(b1-3)Gal(b1-4)GlcNAc(b1-2)[GlcNAc(b1-3)Gal(b1-4)GlcNAc(b1-3)Gal(b1-4)GlcNAc(b1-3)Gal(b1-4)GlcNAc(b1-6)]Man(a1-6)[GlcNAc(b1-3)Gal(b1-4)GlcNAc(b1-3)Gal(b1-4)GlcNAc(b1-3)Gal(b1-4)GlcNAc(b1-2)Man(a1-3)]Man(b1-4)GlcNAc(b1-4)[Fuc(a1-6)]GlcNAc
# Outline: as §1
# [5] = biological target: GlcNAc(b1-3)Gal(b1-4)GlcNAc(b1-3)Gal(b1-4)GlcNAc(b1-3)Gal(b1-4)GlcNAc(b1-3)Gal(b1-4)GlcNAc(b1-2)Man(a1-3)[GlcNAc(b1-3)Gal(b1-4)GlcNAc(b1-3)Gal(b1-4)GlcNAc(b1-3)Gal(b1-4)GlcNAc(b1-3)Gal(b1-4)GlcNAc(b1-2)Man(a1-6)]Man(b1-4)GlcNAc(b1-4)GlcNAc
# Outline: as §1
# [6] = biological target: GlcNAc(b1-3)Gal(b1-4)GlcNAc(b1-6)[Gal(b1-3)]GalNAc
# Outline: as §1
# [7] = biological target: GlcNAc(b1-3)Gal(b1-4)GlcNAc(b1-6)[GlcNAc(b1-3)Gal(b1-3)]GalNAc
# Outline: as §1
# [8] = biological target: GlcNAc(b1-3)[GlcNAc(b1-6)]Gal(b1-4)GlcNAc
# Outline: as §1
# Kdn(a2-3)Gal(b1-3)GlcNAc = biological target: Kdn(a2-3)Gal(b1-3)GlcNAc
# Outline: as §1
# [9] = biological target: Man(a1-2)Man(a1-2)Man(a1-3)Man
# Outline: as §1
# Man(a1-2)Man(a1-3)Man = biological target: Man(a1-2)Man(a1-3)Man
# Outline: as §1
# [10] = biological target: Man(a1-3)[Man(a1-6)]Man(b1-4)GlcNAc(b1-4)GlcNAc
# Outline: as §1
# Man(a1-6)Man = biological target: Man(a1-6)Man
# Outline: as §1
# [11] = biological target: Neu5Ac(a2-3)Gal(b1-4)GlcNAc(b1-2)Man(a1-3)[Neu5Ac(a2-6)Gal(b1-4)GlcNAc(b1-2)Man(a1-6)]Man(b1-4)GlcNAc(b1-4)GlcNAc
# Outline: as §1
# [12] = biological target: Neu5Ac(a2-3)Gal(b1-4)GlcNAc(b1-2)[Neu5Ac(a2-3)Gal(b1-4)GlcNAc(b1-6)]Man(a1-6)[Neu5Ac(a2-3)Gal(b1-4)GlcNAc(b1-2)Man(a1-3)][GlcNAc(b1-4)]Man(b1-4)GlcNAc(b1-4)GlcNAc
# Outline: as §1
# [13] = biological target: Neu5Ac(a2-3)Gal(b1-4)GlcNAc(b1-3)Gal(b1-4)GlcNAc(b1-3)Gal(b1-4)GlcNAc(b1-2)Man(a1-3)[Neu5Ac(a2-3)Gal(b1-4)GlcNAc(b1-3)Gal(b1-4)GlcNAc(b1-3)Gal(b1-4)GlcNAc(b1-2)Man(a1-6)]GalNAc
# Outline: as §1
# [14] = biological target: Neu5Ac(a2-3)Gal(b1-4)GlcNAc(b1-3)Gal(b1-4)GlcNAc(b1-6)[Gal(b1-3)]GalNAc
# Outline: as §1
# [15] = biological target: Neu5Ac(a2-3)Gal(b1-4)[Fuc(a1-3)]GlcNAc(b1-3)Gal
# Outline: as §1
# [16] = biological target: Neu5Ac(a2-3)Gal(b1-4)[Fuc(a1-3)]GlcNAc(b1-3)GalNAc
# Outline: as §1
# [17] = biological target: Neu5Ac(a2-6)Gal(b1-3)GlcNAc(b1-3)[Gal(b1-4)GlcNAc(b1-6)]Gal(b1-4)Glc
# Outline: as §1
# Neu5Ac(a2-6)Gal(b1-4)Glc = biological target: Neu5Ac(a2-6)Gal(b1-4)Glc
# Outline: as §1
# [18] = biological target: Neu5Ac(a2-6)Gal(b1-4)GlcNAc(b1-2)Man(a1-3)[Neu5Ac(a2-6)Gal(b1-4)GlcNAc(b1-2)Man(a1-6)]Man(b1-4)GlcNAc(b1-4)GlcNAc
# Outline: as §1
# [19] = biological target: Neu5Ac(a2-6)Gal(b1-4)GlcNAc(b1-3)Gal(b1-4)GlcNAc(b1-3)Gal(b1-4)GlcNAc(b1-2)Man(a1-3)[Neu5Ac(a2-6)Gal(b1-4)GlcNAc(b1-3)Gal(b1-4)GlcNAc(b1-3)Gal(b1-4)GlcNAc(b1-2)Man(a1-6)]GalNAc
# Outline: as §1
# Neu5Ac(a2-6)GalNAc = biological target: Neu5Ac(a2-6)GalNAc
# Outline: as §1
# [20] = biological target: Neu5Ac(a2-6)GalNAc(b1-4)GlcNAc
# Outline: as §1
# [21] = biological target: Neu5Ac(a2-8)Neu5Gc(a2-3)Gal(b1-4)GlcNAc
# Outline: as §1
# [22] = biological target: Neu5Ac9Ac(a2-6)Gal(b1-4)GlcNAc
# Outline: as §1
binder,measurement,setting,value
PX14343G-pdi-535-24-535 (Parabacteroides distasonis) (protein) LDTVPKDQLAPSTTWQTEADAKGFIVGCYKDLLDGNTLLYLDCGSDIGYNNFPWEGFRPWGDGSLSSSNPGQILYDYKSIRKANTFLENVDKVTFSSDAVKANYVAQAKAIRAYKYFLMNWWYGGVPIISSYSSADEAKVERNTEQEVRDYIAKDLDEALAGIAEAPEARGYIAKGAVLAIKMREALYYGDWQKAKDAAKAIIDLKQYELDPDYTNLFKVSGVDSKEIILADQNIETLDGLGTIGQMYNNVDQGWSSIVPTQNLVDMYEMSDGLTKEESKTYDAKHPFANRDPRMAMTILYPGRDWRGDVLNTLDEKLQDGTVNKNFPTYTDNASKSALTWAKYLDPMDQYGDVWSSGACPIVFRYAEVLLTYAEAANELSGPSDEIYGYLNQIRQRVGMGEVDKAKYGTKDKLRELIRRERTVELAGEGLRRADIVRWQEDGKMLAEKVMNGDLLRVTGTINYGESEPTKRAEITGTAVIETRQFSSRNRYLPIPQTSMDKNPNLKQNPGY,glycan array binding signal (z-score),GlcA(b1-6)Gal,-0.046
same,glycan array binding signal (z-score),[1],-1.02
same,glycan array binding signal (z-score),[2],2.04
same,glycan array binding signal (z-score),[3],2.37
same,glycan array binding signal (z-score),[4],0.865
same,glycan array binding signal (z-score),[5],0.208
same,glycan array binding signal (z-score),[6],-1.23
same,glycan array binding signal (z-score),[7],0.869
same,glycan array binding signal (z-score),[8],1
same,glycan array binding signal (z-score),Kdn(a2-3)Gal(b1-3)GlcNAc,0.143
same,glycan array binding signal (z-score),[9],0.086
same,glycan array binding signal (z-score),Man(a1-2)Man(a1-3)Man,-0.387
same,glycan array binding signal (z-score),[10],-0.762
same,glycan array binding signal (z-score),Man(a1-6)Man,2.08
same,glycan array binding signal (z-score),[11],-0.159
same,glycan array binding signal (z-score),[12],-0.038
same,glycan array binding signal (z-score),[13],2
same,glycan array binding signal (z-score),[14],1.55
same,glycan array binding signal (z-score),[15],-0.539
same,glycan array binding signal (z-score),[16],0.588
same,glycan array binding signal (z-score),[17],-0.502
same,glycan array binding signal (z-score),Neu5Ac(a2-6)Gal(b1-4)Glc,-0.218
same,glycan array binding signal (z-score),[18],-0.872
same,glycan array binding signal (z-score),[19],1.49
same,glycan array binding signal (z-score),Neu5Ac(a2-6)GalNAc,-0.874
same,glycan array binding signal (z-score),[20],-0.103
same,glycan array binding signal (z-score),[21],16.3
same,glycan array binding signal (z-score),[22],0.187
